Reference: ChEMBL document CHEMBL1961873, “Compounds: GSK PKIS; Assays: Nanosyn kinase panel” (2012)

Experiments:
[1] = molecular target: Dual specificity protein kinase CLK3 (Homo sapiens) (UniProt P49761); settings: at 1 µM;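 further: each value is the mean inhibition of CLK3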
[2] = molecular target: Dual specificity tyrosine-phosphorylation-regulated kinase 1A (Homo sapiens) (UniProt Q13627); settings: at 0.1 µM
[3] = molecular target: Dual specificity tyrosine-phosphorylation-regulated kinase 1A (Homo sapiens) (UniProt Q13627); settings: at 1 µM
[4] = molecular target: Dual specificity tyrosine-phosphorylation-regulated kinase 1B (Homo sapiens) (UniProt Q9Y463); settings: at 0.1 µM
Chain of Dual specificity tyrosine-phosphorylation-regulated kinase 1B (Homo sapiens) (Q9Y463 whole entry, looked up): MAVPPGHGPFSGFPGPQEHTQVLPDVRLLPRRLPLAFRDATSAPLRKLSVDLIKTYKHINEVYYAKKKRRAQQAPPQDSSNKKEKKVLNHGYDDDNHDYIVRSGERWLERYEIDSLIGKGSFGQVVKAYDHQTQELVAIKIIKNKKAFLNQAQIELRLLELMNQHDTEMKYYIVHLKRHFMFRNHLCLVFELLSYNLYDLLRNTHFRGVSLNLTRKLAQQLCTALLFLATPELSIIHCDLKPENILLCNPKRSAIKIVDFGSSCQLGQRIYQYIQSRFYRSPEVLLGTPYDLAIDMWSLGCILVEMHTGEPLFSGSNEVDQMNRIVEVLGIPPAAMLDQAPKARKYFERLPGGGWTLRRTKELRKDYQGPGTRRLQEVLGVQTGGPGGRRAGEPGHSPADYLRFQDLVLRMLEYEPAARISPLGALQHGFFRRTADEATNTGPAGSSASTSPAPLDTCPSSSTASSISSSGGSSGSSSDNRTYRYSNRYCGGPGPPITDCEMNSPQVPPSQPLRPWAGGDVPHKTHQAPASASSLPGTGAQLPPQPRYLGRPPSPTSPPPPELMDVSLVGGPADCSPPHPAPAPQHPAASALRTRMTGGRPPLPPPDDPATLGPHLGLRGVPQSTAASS

[5] = molecular target: Dual specificity tyrosine-phosphorylation-regulated kinase 1B (Homo sapiens) (UniProt Q9Y463); settings: at 1 µM
[6] = molecular target: T1, Dual specificity tyrosine-phosphorylation-regulated kinase 2 (Homo sapiens) (UniProt Q92630); settings: at 0.1 µM
T1 sequence (whole entry): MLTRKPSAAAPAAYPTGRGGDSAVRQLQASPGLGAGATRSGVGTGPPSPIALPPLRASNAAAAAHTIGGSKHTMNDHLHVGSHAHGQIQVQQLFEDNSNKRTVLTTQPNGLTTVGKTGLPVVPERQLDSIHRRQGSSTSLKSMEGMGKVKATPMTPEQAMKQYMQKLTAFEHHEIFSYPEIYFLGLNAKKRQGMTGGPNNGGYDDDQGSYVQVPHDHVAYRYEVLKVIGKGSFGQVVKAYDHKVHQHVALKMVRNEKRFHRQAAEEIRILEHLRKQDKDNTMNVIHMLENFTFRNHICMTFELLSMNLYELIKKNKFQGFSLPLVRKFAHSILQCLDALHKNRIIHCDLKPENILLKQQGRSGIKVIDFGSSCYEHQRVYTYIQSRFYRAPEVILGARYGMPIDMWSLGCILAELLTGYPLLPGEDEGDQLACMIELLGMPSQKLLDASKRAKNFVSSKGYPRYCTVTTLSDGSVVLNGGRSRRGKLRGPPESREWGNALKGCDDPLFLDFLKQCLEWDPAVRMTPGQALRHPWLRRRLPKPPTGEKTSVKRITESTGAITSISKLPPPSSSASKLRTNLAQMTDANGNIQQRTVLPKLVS

[7] = molecular target: T1, Dual specificity tyrosine-phosphorylation-regulated kinase 2 (Homo sapiens); settings: at 1 µM
[8] = molecular target: Glycogen synthase kinase-3 alpha (Homo sapiens) (UniProt P49840); settings: at 0.1 µM
Chain of Glycogen synthase kinase-3 alpha (Homo sapiens) (P49840 2-483 limits assumed): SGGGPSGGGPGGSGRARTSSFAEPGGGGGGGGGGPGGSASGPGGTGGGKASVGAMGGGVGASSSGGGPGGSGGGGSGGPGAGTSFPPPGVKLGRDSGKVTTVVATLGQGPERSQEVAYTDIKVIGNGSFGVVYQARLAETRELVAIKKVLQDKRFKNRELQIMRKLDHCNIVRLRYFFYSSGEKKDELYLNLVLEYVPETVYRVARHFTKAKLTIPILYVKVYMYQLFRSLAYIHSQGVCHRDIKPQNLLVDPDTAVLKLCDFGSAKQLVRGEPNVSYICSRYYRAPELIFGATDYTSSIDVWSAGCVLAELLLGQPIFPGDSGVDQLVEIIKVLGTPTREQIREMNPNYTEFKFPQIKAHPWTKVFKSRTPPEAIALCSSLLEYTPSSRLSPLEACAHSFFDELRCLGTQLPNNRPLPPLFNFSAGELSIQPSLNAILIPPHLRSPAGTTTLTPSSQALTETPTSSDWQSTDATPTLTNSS

[9] = molecular target: Glycogen synthase kinase-3 alpha (Homo sapiens) (UniProt P49840); settings: at 1 µM
[10] = molecular target: Glycogen synthase kinase-3 beta (Homo sapiens) (UniProt P49841); settings: at 0.1 µM
Chain of Glycogen synthase kinase-3 beta (Homo sapiens) (P49841 whole entry, looked up): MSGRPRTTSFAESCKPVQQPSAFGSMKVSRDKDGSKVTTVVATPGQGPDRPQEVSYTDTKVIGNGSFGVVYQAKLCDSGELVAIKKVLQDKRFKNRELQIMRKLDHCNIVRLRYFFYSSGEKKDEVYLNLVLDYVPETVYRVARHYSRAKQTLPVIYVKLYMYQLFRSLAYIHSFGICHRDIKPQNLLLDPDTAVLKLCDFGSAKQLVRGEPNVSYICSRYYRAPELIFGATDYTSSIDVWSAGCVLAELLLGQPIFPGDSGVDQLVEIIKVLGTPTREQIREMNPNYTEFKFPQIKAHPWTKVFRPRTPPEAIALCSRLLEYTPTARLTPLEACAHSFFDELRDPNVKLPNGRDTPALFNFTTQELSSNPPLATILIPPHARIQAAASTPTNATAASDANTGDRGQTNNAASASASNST

[11] = molecular target: Glycogen synthase kinase-3 beta (Homo sapiens) (UniProt P49841); settings: at 1 µM
[12] = molecular target: Homeodomain-interacting protein kinase 1 (Homo sapiens) (UniProt Q86Z02); settings: at 0.1 µM
Chain of Homeodomain-interacting protein kinase 1 (Homo sapiens) (Q86Z02 whole entry, looked up): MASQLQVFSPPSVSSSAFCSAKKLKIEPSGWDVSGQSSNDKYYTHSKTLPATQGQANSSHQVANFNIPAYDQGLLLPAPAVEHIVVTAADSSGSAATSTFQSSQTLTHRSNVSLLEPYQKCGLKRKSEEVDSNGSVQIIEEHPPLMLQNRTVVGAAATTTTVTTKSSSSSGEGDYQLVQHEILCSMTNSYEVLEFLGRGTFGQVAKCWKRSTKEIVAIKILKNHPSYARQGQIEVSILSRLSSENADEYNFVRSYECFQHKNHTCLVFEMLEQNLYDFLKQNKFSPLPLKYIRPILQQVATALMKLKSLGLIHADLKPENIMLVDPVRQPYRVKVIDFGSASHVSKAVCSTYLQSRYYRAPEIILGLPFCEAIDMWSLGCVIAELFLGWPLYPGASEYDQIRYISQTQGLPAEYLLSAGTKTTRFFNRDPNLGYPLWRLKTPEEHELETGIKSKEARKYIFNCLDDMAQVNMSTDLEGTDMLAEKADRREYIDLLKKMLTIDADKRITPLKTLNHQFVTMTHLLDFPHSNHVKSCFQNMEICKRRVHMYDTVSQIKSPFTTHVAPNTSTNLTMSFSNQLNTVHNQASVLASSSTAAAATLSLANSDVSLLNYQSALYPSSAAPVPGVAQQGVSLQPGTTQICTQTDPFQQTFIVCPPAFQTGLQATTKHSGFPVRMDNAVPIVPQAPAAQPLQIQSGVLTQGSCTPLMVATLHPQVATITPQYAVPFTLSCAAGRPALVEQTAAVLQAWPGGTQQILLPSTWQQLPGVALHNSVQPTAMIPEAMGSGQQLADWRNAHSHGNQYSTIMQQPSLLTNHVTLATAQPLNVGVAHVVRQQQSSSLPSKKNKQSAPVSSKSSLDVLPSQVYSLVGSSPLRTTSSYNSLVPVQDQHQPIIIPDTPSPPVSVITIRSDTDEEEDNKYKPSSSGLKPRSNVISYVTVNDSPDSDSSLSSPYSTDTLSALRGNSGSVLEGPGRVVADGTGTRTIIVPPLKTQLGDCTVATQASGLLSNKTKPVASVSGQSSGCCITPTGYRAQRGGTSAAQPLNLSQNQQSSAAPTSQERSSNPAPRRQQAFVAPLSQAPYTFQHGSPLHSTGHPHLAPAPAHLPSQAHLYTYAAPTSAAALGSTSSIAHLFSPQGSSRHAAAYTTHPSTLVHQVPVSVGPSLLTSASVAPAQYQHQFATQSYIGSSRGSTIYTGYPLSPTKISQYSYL

[13] = molecular target: Homeodomain-interacting protein kinase 1 (Homo sapiens) (UniProt Q86Z02); settings: at 1 µM
[14] = molecular target: T2, Homeodomain-interacting protein kinase 4 (Homo sapiens) (UniProt Q8NE63); settings: at 0.1 µM
T2 sequence (whole entry): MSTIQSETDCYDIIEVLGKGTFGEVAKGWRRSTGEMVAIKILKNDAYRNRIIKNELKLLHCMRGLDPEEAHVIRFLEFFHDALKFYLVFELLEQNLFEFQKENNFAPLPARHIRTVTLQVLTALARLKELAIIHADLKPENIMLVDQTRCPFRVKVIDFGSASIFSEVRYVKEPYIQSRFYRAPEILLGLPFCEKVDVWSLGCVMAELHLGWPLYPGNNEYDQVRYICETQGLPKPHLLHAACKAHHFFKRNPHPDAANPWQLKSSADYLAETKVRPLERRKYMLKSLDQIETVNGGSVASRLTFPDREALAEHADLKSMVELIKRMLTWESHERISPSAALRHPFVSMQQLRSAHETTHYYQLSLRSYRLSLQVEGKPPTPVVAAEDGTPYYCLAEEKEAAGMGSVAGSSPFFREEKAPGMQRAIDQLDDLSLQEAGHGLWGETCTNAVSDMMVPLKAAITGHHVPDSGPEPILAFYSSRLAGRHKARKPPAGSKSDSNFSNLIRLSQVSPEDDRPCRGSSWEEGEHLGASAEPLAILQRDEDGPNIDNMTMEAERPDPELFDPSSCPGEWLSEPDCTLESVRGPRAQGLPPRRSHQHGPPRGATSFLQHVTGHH

[15] = molecular target: T2, Homeodomain-interacting protein kinase 4 (Homo sapiens); settings: at 1 µM
[16] = molecular target: Mitogen-activated protein kinase 9 (Homo sapiens) (UniProt P45984); settings: at 0.1 µM
Chain of Mitogen-activated protein kinase 9 (Homo sapiens) (P45984 whole entry, looked up): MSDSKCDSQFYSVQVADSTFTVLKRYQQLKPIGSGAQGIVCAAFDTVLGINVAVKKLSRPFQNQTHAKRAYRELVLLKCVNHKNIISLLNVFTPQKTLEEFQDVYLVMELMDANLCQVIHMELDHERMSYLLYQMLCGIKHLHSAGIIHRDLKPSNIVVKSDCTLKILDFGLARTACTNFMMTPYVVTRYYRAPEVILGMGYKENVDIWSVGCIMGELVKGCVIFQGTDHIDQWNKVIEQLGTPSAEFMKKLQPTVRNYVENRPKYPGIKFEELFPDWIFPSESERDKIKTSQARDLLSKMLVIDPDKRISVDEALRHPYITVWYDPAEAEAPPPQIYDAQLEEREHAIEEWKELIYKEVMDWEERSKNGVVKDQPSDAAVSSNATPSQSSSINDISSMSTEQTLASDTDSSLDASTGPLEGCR

[17] = molecular target: Mitogen-activated protein kinase 9 (Homo sapiens) (UniProt P45984); settings: at 1 µM
[18] = molecular target: Mitogen-activated protein kinase 1 (Homo sapiens) (UniProt P28482); settings: at 0.1 µM
Chain of Mitogen-activated protein kinase 1 (Homo sapiens) (P28482 whole entry): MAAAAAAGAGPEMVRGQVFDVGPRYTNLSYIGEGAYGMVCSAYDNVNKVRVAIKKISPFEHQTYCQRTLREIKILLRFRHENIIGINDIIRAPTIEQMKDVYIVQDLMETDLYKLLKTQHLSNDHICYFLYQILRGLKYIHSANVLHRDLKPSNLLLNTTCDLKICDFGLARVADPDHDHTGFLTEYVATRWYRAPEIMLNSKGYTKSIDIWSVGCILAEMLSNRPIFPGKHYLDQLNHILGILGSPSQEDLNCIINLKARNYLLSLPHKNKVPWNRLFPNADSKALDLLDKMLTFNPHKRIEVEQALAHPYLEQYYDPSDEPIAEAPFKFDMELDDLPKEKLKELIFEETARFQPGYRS

[19] = molecular target: Mitogen-activated protein kinase 1 (Homo sapiens) (UniProt P28482); settings: at 1 µM
[20] = molecular target: Mitogen-activated protein kinase 3 (Homo sapiens) (UniProt P27361); settings: at 0.1 µM;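 further: each value is a mean inhibition figure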
Chain of Mitogen-activated protein kinase 3 (Homo sapiens) (P27361 whole entry): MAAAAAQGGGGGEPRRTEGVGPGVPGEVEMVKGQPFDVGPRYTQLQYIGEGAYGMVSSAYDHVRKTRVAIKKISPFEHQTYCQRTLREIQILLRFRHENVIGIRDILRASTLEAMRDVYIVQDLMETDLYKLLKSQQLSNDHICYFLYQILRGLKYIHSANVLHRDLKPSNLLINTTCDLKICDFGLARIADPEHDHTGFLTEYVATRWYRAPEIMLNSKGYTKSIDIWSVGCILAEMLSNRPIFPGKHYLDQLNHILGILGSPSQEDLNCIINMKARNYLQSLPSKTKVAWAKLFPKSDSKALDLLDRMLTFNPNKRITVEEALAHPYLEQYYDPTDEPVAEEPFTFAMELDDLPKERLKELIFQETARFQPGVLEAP

Chain of Dual specificity protein kinase CLK3 (Homo sapiens) (P49761 whole entry, looked up): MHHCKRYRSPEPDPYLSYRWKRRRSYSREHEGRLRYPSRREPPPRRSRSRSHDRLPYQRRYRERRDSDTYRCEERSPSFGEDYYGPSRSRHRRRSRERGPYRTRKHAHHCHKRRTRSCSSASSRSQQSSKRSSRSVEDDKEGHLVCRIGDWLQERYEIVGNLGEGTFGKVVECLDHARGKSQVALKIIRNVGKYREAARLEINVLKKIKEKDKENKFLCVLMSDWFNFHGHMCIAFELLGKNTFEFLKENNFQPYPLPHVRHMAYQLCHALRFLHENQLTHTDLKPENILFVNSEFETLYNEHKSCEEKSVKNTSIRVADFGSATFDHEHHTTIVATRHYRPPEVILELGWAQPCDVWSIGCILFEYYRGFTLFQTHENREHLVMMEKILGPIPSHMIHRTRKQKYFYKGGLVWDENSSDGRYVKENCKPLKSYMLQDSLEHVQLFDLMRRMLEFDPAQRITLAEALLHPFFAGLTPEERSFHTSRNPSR

Structure (SMILES) | inhibition [1] | inhibition [2] | inhibition [3] | inhibition [4] | inhibition [5] | inhibition [6] | inhibition [7] | inhibition [8] | inhibition [9] | inhibition [10] | inhibition [11] | inhibition [12] | inhibition [13] | inhibition [14] | inhibition [15] | inhibition [16] | inhibition [17] | inhibition [18] | inhibition [19] | inhibition [20]
CN(C)c1ccc2c(c1)/C(=C/Nc1ccc(S(N)(=O)=O)cc1)C(=O)N2 | 3.39% | 7.43% | 33.4% | 4.54% | 24.5% | 1.54% | 4.74% | 8.28% | 21.6% | 6.03% | 24.2% | 0.15% | 12% | -0.09% | 6.94% | 3.27% | 2.71% | 1.12% | 2.53% | 0.06%
NS(=O)(=O)c1ccc(N/N=C2\C(=O)Nc3ccc(C(=O)NCCCn4ccnc4)cc32)cc1 | 8.02% | 7.66% | 15.9% | 4.25% | 15.6% | 4.62% | 16.2% | 40.6% | 76% | 39.7% | 77.7% | 4.8% | 34.3% | 3.92% | 17.6% | 6.1% | 10.9% | 9.89% | 38.5% | 5.16%
O=C1Nc2ccccc2/C1=C/Nc1ccc(-n2cncn2)cc1 | 1.52% | 6.54% | 14.3% | 3.43% | 11.6% | 3.46% | 6.8% | 17.3% | 28.2% | 15.3% | 25.4% | 2.9% | 5.5% | 0.86% | 3.17% | 5.47% | 12.1% | 6.04% | 6.4% | 93.3%
COc1cc(N2CCN(C(C)C)CC2)ccc1Nc1nc(Nc2ccc(F)cc2C(=O)NC[C@@H](O)CO)c2cc[nH]c2n1 | 4.1% | 0.93% | 12.7% | -2.96% | 12% | 3.04% | 5.79% | -1.27% | 0.1% | -0.78% | -0.58% | 9.42% | 46.1% | 32.3% | 69.8% | 14.9% | 57.4% | 0.55% | 7.31% | 6.47%
COc1ccc2ncn(-c3cc(O[C@H](C)c4ccccc4Cl)c(C(N)=O)s3)c2c1 | -2.47% | -1.4% | 0.78% | -5.09% | -1.96% | 2.27% | 2.75% | -1.42% | 1.7% | -1.37% | -0.28% | -4.71% | -1.67% | 0.62% | 5.59% | 2.17% | -0.22% | 5.14% | 4.54% | 4.56%
CCN(CC)Cc1ccc(Nc2nccc(-c3cnn4ncccc34)n2)cc1 | 5.2% | 40% | 88% | 43.6% | 69.2% | 5.06% | 25.7% | 24.4% | 65.8% | 18% | 62.3% | 50.6% | 71.9% | 18.1% | 59% | 6.18% | 30.9% | 6.89% | 15.8% | 
C/C(Nc1ccc(S(N)(=O)=O)cc1)=C1/C(=O)Nc2ccccc21 | 1.28% | 3.02% | 11.5% | 2.13% | 12.7% | -1.67% | 3.79% | 1.25% | 7.04% | 1.17% | 9.04% | -1.51% | -1.35% | 0.16% | 2.56% | -3.47% | 3.67% | 3.1% | -2.06% | 2.55%
